The values that follow come from PubChem BioAssay (NCATS).

SMILES strings stand for the structures. Results filed as inconclusive are left out. Activity calls are given as the source filed them. Unless noted, calls come from the whole dose curve; as a rule, active = well fitted curve in either direction with a large enough effect (not every such curve was filed as active); inconclusive = small, poorly fitted or top-dose-only effect, or another doubt; inactive = flat fitted curve, though single readings scatter.

Experiment [1] concerns the target Lysosomal acid glucosylceramidase (Homo sapiens) (UniProt P04062). The experiment can be described thus: Glucocerebrosidase-p2 (AID 348; in the data active = potency below about 10 µM; note: potency is the fitted concentration of half-maximal effect). The settings on record: purified GBA, blue fluorogenic substrate, 40 min. Put shortly: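 Normal human glucocerebrosidase (0.2 nM) with blue fluorogenic substrate (80 uM final) in citrate/phosphate pH 5.9 with 10mM sodium taurocholate, 0.01% tween-20; 40 min RT, NaOH/glycine stop; fluorescence Ex 365/Em 440; AC50 from a titration from 0.6 nM upwards.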

Experiment [2] in a line: AP1 Signaling Pathway (AID 357). Note: % is set by controls: 0 for no effect and ±100 for the full control effect. Particulars: ME-180 AP-1-bla reporter, EGF-induced, beta-lactamase ratio, 5 h; at 7.69 µM (top of the series) unless noted. In outline:
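ME-180 cells with beta-lactamase reporter under AP-1 response element, stimulated with EC50 EGF; compounds tested in titration series, 5 h at 37 °C. CCF4 substrate added 2.5 h at room temperature; 460/530 nm emission ratio gave %activity and AC50.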

Experiment [3] can be described thus: Stat Signaling Pathway (AID 446).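 Note: ME-180 cervical cancer cells given 40 pM IL-6 alongside compound; SIE-controlled beta-lactamase reporter measured as 460/530 nm FRET emission ratio; % is set by controls: 0 for no effect and ±100 for the full control effect.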 The settings on record: ME-180 SIE beta-lactamase reporter, IL-6 stimulated, 5 h; at 7.69 µM (top of the series) unless noted. Put shortly:
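Compound effects on IL-6-induced STAT reporter activity were measured in ME-180 cells. After overnight culture, cells were co-treated with 40 pM IL-6 for 5 hrs before beta-lactamase substrate loading at room temperature.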

The target in experiment [4] is Glucocorticoid receptor (Homo sapiens) (UniProt P04150). The experiment can be described thus: GR-GFP Redistribution (AID 450;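 active = compounds whose dose series gives a full or clear partial fitted curve of increased nuclear translocation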; note: potency is the fitted concentration of half-maximal effect). The settings on record: U2OS GR-GFP nuclear translocation, laser cytometry, 2 h.
The target is the same in experiment [5]. The experiment can be described thus: GR-EFC Redistribution (AID 451; calls by dose curve; note: potency is the fitted concentration of half-maximal effect). The settings on record: CHO-K1 GR-EFC translocation, beta-gal luminescence, 2 h. In outline:
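Translocation of GR-ED fusion to nuclear EA restores b-gal, read by luminescence after 1 h room-temperature detection. Engineered CHO-K1 biosensor cells, 1,000/well, exposed 2 h at 37 C to titrations up to 46 uM final.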

Experiment [6] has as its target Mitogen-activated protein kinase 10 (Mus musculus) (UniProt Q61831). The experiment can be described thus: JNK3 AlphaScreen Assay (AID 530).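 Note: kinase came from lysate of stimulated human HepG2 cells; signal reports phosphorylation of biotinylated GST-cJun 1-79 at Ser73 with 10 µM ATP; % is set by controls: 0 for no effect and ±100 for the full control effect.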 The settings on record: JNK3 lysate, c-Jun phosphorylation; series mostly up to 57.1 µM. In outline: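 qHTS titrations with 15 min compound pre-incubation before adding ATP (10 uM final). Read-out: AlphaScreen of Ser73-phosphorylated biotin-GST-cJun using HepG2 lysate JNK3 activated by IL-1β and TNFα.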
(In general: Alpha assays give light when donor and acceptor beads are brought close together.)

The target in experiment [7] is 3',5'-cyclic-AMP phosphodiesterase 4B (Homo sapiens) (UniProt Q07343). The experiment can be described thus: qHTS Assay for Inhibitors of PDE-IV (AID 607; active = well fitted activation curve with a large enough effect in the main read-out, with a control signal flat, not every such curve was filed as active; note: % of control where 0% means no effect). Particulars: HEK293 ACTOne CNG channel cells, membrane potential fluorescence; series mostly up to 22.9 µM. Put shortly:
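ACTOne HEK293 cells carry a modified cAMP-gated CNG channel and express endogenous PDE4; plated 1000 cells/well, compounds up to 22.9 uM final. Membrane-potential dye fluorescence (ex 535/em 590) was read; parental cells received 10 uM forskolin + 100 uM RO 20-1724.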
On the technique in general: Quantitative high-throughput screening tests each substance at several concentrations.

Experiment [8] can be described thus: Confirmation and Secondary Assay for Modulators of Hemoglobin Beta Chain Splicing at IVS2 654 locus (AID 910; active = well fitted curve in the direction sought with a large enough effect; an effect the other way counts as inactive or inconclusive;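 note: HeLa cells stably carrying EGFP split by mutant beta-globin IVS2-654 intron; per-well total GFP intensity by laser scanning cytometry after 2-day treatment; % of control where 0% means no effect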). The settings on record: HeLa EGFP-654 splicing reporter, GFP fluorescence, 48 h; series mostly up to 38.3 µM. In outline:
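Readout: per-well total peak green fluorescence (488 nm ex, 500–520 nm em) from objects 5–250 µm, reflecting correct splicing of an EGFP-654 reporter. Compounds were applied for 2 days at 37 °C to overnight-plated HeLa EGFP-654 cells; controls were DMSO and 500 nM IVS2-654 PNA.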

The nature of experiment [9]: Confirmation and Secondary Assay for Modulators of Hemoglobin Beta Chain Splicing at IVS2 705 locus (AID 930; active = well fitted curve in the direction sought with a large enough effect; an effect the other way counts as inactive or inconclusive;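 note: HeLa cells stably expressing the EGFP-705 splicing reporter; GFP fluorescence per well restored by corrected splicing of the IVS2-705 intron in EGFP; % of control where 0% means no effect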). Particulars: HeLa EGFP-705 splicing reporter, GFP fluorescence, 48 h; series mostly up to 38.3 µM. In outline:
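HeLa IVS2-705 EGFP reporter cells, 500/well, compound 2 d at 37C; correct splicing yields fluorescent EGFP. Control: 500 nM antisense PNA. Read-out: total peak GFP intensity.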

The nature of experiment [10]: qHTS Assay for Lipid Storage Modulators (AID 1519; calls by dose curve). Particulars: Drosophila S3 cells, BODIPY lipid droplet/cell ratio, laser cytometry, cells loaded with oleic acid; for activity change, negative = inhibition: at 57.5 µM (top of the series). In outline: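 Cells seeded at 5,000 per well were treated with compounds over a concentration series and loaded with oleic acid (400 uM, as added). Lipid droplet fluorescence (488 nm excitation, 500-530 nm channel) was read by laser-scanning cytometry and normalized to 20 uM Triacsin C.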

Experiment [11] is described as follows: Primary qHTS for small molecule stabilizers of the endoplasmic reticulum resident proteome: Secreted ER Calcium Modulated Protein (SERCaMP) assay (AID 1508630; active = well fitted curve in the direction sought with a large enough effect; an effect the other way counts as inactive or inconclusive; note: % is set by controls: 0 for no effect and ±100 for the full control effect). Particulars: SH-SY5Y GLuc-SERCaMP (Gaussia luciferase released on ER calcium loss) secretion, thapsigargin, luminescence; series mostly up to 38.4 µM. Put shortly:
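The SH-SY5Y reporter protocol was run at 3 concentrations up to 38.3 uM (primary) or 11 concentrations (follow-up): 16 h compound, 100 nM thapsigargin for 4 h, then extracellular luciferase luminescence.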

Experiment [12] has as its target Cytochrome P450 3A4 (Homo sapiens) (UniProt P08684). The experiment in a line: qHTS Assay for Activators of Cytochrome P450 3A4 (AID 885; active = well fitted curve in the direction sought with a large enough effect; an effect the other way counts as inactive or inconclusive; note: nearly all actives have a fitted effect of over 65% in size). The settings on record: recombinant CYP3A4, Luciferin-PPXE luminescence, 60 min; series mostly up to 57.1 µM. Put shortly: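 CYP3A4 activity: Luciferin-PPXE O-dealkylation, 25uM substrate, 200mM KPO4, RT throughout. Read-out is luciferase luminescence; higher values reflect activation.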

Experiment [13] in a line: NFAT Signaling Pathway (AID 444). The settings on record: Jurkat NFAT-bla M1, carbachol, beta-lactamase ratio, 5 h; at 7.69 µM (top of the series) unless noted. Put shortly:
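Read-out: CCF4 FRET ratio (460 nm/530 nm) after 1 h RT dye loading, used for %activity and AC50 from titration series. Cells: Jurkat NFAT-β-lactamase/M1 line, treated with compound plus 1 uM carbachol for 5 h, 37 °C.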

Experiment [14] is described as follows: qHTS Assay for Identification of Small Molecule Agonists for Hypoxia Response Element Signaling Pathway (AID 914; active = well fitted activation curve with a large enough effect in the signal ratio, with a control signal flat, not every such curve was filed as active; the % refers to the signal ratio; note: % of control where 0% means no effect). The settings on record: ME-180 (cervical carcinoma) HRE-bla reporter, beta-lactamase ratio, CoCl2, 17 h; activation: stronger effect = higher value. Put shortly: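 HRE-bla ME-180 assay for agonist-like enhancement of an EC50 CoCl2 stimulus: 17 h at 37 degrees Celsius, CCF4 for 2.5 h, ratiometric 460/530 nm signal converted to %Activity and fitted to AC50.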

[15] abbreviates: measured here: cell count channel max response.
Setting [16] is: measured here: lipid channel max response.

Chain of 3',5'-cyclic-AMP phosphodiesterase 4B (Homo sapiens) (Q07343 whole entry, looked up): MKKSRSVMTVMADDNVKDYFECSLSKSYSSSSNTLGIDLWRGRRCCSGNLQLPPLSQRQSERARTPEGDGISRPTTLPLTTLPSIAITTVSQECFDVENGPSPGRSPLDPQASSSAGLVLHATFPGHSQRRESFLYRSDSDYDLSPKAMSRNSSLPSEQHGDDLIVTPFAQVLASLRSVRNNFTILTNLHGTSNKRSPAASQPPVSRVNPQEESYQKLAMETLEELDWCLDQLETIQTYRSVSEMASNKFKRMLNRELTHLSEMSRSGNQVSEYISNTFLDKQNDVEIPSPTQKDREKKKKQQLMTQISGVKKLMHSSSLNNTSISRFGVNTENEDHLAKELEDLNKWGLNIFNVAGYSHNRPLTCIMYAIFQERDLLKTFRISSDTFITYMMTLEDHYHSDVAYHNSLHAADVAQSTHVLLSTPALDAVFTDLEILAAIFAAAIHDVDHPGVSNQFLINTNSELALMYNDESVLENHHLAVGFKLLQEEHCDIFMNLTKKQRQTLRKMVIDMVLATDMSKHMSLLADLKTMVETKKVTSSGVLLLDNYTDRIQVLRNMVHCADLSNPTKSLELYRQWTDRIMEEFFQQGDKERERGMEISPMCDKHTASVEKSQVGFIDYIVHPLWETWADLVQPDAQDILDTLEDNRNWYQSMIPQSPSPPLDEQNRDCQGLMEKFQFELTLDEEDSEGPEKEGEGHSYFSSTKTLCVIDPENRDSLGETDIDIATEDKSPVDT
Chain of Glucocorticoid receptor (Homo sapiens) (P04150 whole entry, looked up): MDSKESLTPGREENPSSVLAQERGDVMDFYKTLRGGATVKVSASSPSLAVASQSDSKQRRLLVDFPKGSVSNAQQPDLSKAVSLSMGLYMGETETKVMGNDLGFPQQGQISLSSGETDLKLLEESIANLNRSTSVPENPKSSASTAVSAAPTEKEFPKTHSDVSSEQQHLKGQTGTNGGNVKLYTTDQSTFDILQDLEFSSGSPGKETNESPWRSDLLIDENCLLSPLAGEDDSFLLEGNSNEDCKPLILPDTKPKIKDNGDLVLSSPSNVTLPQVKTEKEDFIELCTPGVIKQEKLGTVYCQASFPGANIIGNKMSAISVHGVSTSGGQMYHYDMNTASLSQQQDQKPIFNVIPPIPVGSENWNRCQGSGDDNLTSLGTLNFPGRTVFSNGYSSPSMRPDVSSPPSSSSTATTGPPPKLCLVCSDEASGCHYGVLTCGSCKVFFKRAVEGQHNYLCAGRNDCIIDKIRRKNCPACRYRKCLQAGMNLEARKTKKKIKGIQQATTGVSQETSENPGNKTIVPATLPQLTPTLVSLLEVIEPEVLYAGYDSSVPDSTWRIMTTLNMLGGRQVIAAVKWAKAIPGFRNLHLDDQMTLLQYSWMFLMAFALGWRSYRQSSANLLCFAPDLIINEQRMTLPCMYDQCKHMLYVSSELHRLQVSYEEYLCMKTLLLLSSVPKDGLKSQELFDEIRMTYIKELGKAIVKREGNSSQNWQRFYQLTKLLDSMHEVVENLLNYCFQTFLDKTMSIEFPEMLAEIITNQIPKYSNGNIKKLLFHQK
Chain of Lysosomal acid glucosylceramidase (Homo sapiens) (P04062 whole entry, looked up): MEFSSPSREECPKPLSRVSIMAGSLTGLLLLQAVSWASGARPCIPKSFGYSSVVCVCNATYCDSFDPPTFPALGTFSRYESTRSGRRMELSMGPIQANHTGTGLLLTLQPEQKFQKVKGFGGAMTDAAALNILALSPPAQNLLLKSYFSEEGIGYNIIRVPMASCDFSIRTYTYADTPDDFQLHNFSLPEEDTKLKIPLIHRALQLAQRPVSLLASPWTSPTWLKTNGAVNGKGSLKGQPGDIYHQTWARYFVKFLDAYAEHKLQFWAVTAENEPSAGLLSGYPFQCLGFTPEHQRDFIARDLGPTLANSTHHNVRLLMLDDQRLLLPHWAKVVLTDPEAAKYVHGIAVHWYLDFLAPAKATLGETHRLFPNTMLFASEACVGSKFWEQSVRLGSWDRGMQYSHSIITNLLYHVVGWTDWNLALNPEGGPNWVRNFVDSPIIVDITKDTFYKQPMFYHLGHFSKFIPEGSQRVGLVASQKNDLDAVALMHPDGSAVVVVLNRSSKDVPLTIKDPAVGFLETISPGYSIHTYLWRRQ
Chain of Cytochrome P450 3A4 (Homo sapiens) (P08684 whole entry, looked up): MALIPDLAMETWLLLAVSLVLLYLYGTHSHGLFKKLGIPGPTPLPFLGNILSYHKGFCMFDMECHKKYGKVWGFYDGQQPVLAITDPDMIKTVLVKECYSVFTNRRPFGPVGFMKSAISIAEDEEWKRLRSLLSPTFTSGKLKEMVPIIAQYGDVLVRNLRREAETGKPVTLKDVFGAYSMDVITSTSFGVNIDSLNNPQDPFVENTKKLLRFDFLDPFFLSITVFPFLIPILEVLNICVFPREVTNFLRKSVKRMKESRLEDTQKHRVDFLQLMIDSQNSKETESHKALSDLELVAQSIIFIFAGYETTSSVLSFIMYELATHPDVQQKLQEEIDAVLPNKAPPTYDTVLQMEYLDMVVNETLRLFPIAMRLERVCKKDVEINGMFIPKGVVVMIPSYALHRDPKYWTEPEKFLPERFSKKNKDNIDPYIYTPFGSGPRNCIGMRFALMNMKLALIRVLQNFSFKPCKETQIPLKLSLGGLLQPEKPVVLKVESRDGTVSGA

Regarding `Cc1ccccc1-c1nc(NCCN2CCOCC2)c2ccccc2n1`, the figures for the Potency in experiment [1], in [4] and in experiment [5] were > 11.4 µM (inactive), > 46 µM (inactive) and > 46 µM (inactive), respectively. For the same compound, the results for the activity change, negative = inhibition in [2] and in experiment [10] were -10.8% (inactive) and 8.15% (inactive), respectively. Also, the activity, negative = inhibition in [3] was -0.303% (inactive). The Potency entry in experiment [6], in experiment [7] and in [8] was “inactive” throughout. Further, the outcome in experiment [9] and in [11] was inactive. Besides, the values for the max response in [10] (setting [15]) and in experiment [10] (setting [16]) were 17.4% and 26.1%, respectively.

Take `COc1ncc2nc(-c3ccccc3)c(=O)n(C[C@H]3CCCO3)c2n1`: the Potency was > 11.4 µM (inactive) in [1], > 9.22 µM (inactive) in experiment [4] and > 46 µM (inactive) in experiment [5]. In addition, the activity change, negative = inhibition in experiment [2] was -19.2% (inactive); in experiment [10], 1.51% (inactive). Moreover, in [3], the activity, negative = inhibition is 0.632% (inactive). Besides, the Potency entry in [6], in experiment [7] and in experiment [12] was “inactive” each time. Also, the max response in experiment [10] (setting [15]) was found to be 9.98%; in experiment [10] (setting [16]), 14.7%. Besides, the result in [11] was inactive.

Turning to `COc1ccc(C(=O)N2CCC[C@@]3(CCN(c4ccncc4)C3)C2)cc1`, the Potency in experiment [1] was > 11.4 µM (inactive). Besides, the activity change, negative = inhibition is -1.81% (inactive) in experiment [2], -12.2% (inactive) in [13] and 0.196% (inactive) in [10]. Further, in experiment [3], the activity, negative = inhibition was -6.9% (inactive). For the same compound, the Potency result in experiment [6] and in [7] was “inactive” each time. Besides, the max response in experiment [10] (setting [15]) is -12%; in experiment [10] (setting [16]) it was -10.7%. The result in experiment [11] was inactive.

Turning to `COCC(=O)N1CCC2(CC1)CCN(C(=O)NC(C)C)CC2`, the Potency is > 11.4 µM (inactive) in experiment [1] and > 46 µM (inactive) in experiment [5]. For the same compound, the activity change, negative = inhibition is -2.26% (inactive) in experiment [2], 0.244% (inactive) in experiment [13] and 0.579% (inactive) in experiment [10]. In addition, the activity, negative = inhibition in [3] was 6.66% (inactive). Further, the Potency result in experiment [6] and in experiment [7] was “inactive” each time. For the same compound, in [14], the activation is -5.43% (inactive). For the same compound, the max response worked out at 13.2% in experiment [10] (setting [15]) and 16.2% in experiment [10] (setting [16]). Moreover, in [11], the result was inactive.

As for `Cn1cccc1C(=O)N1CCC2(CCN(Cc3ccc(C#N)cc3)CC2)CC1`, the Potency in experiment [1] is > 11.4 µM (inactive); in [5], > 46 µM (inactive). Further, the activity change, negative = inhibition was 11.1% (inactive) in experiment [2] and 0.873% (inactive) in [10]. Besides, in [3], the activity, negative = inhibition was -2.38% (inactive). The Potency result in experiment [6] and in [7] was “inactive” throughout. Also, the max response in experiment [10] (setting [15]) was 7.43%; in experiment [10] (setting [16]), 9.77%. In addition, the outcome in experiment [11] was inactive.

For the compound `N#Cc1ccc(CN2CCCC3(CCN(C(=O)c4ccco4)CC3)C2)cc1`, the Potency in experiment [1] was > 11.4 µM (inactive); in experiment [5], > 46 µM (inactive). The activity change, negative = inhibition is -7.19% (inactive) in experiment [2] and -5.76% (inactive) in experiment [10]. Besides, the activity, negative = inhibition in [3] was 4.81% (inactive). Also, the Potency entry in experiment [6] and in experiment [7] was “inactive” each time. Moreover, the max response is -5.31% in experiment [10] (setting [15]) and -10.9% in [10] (setting [16]). Further, in [11], the outcome was inactive.

As for `CC(C)CN1CC2(CCN(C(=O)c3ccco3)CC2)C1`, the Potency in experiment [1] was > 11.4 µM (inactive); in experiment [5], > 46 µM (inactive). Also, the activity change, negative = inhibition in experiment [2] is 6.73% (inactive); in [10], -2.08% (inactive). Also, the activity, negative = inhibition in experiment [3] was -3.41% (inactive). The Potency result in experiment [6] and in [7] was “inactive” throughout. Besides, the max response in experiment [10] (setting [15]) was found to be 8.53%; in experiment [10] (setting [16]), 7.7%. The outcome in experiment [11] was inactive.

`COCC(=O)N1CCC2(CC1)CCN(c1ccncc1)CC2`: the values for the Potency in [1] and in experiment [5] were > 11.4 µM (inactive) and > 46 µM (inactive), respectively. The activity change, negative = inhibition was 7.44% (inactive) in [2] and -1.56% (inactive) in experiment [10]. For the same compound, the activity, negative = inhibition in [3] is 16.3% (inactive). In addition, the Potency result in [6] and in experiment [7] was “inactive” each time. The max response in [10] (setting [15]) is -6.96%; in [10] (setting [16]) it was -10.2%. Besides, in experiment [11], the outcome was inactive.
